In paper PMC5540273 (PLoS ONE, 2017):

How the values were obtained:
Settings in all cases: concentration: 1 μM, replicates: in singlicate; n = 1
TAOK1 = system: TAOK1
TAOK2 = system: TAOK2
TAOK3 = system: TAOK3
TBK1 = system: TBK1
TEC = system: TEC
TESK1 = system: TESK1
TGFBR1 = system: TGFBR1
TGFBR2 = system: TGFBR2
TIE1 = system: TIE1
TIE2 = system: T1, TIE2
T1 construct: gene TEK

TLK1 = system: TLK1
TLK2 = system: TLK2
TNIK = system: TNIK
TNK1 = system: TNK1
TNK2 = system: TNK2
TNNI3K = system: TNNI3K
TRKA = system: T2, TRKA
T2 construct: gene NTRK1

TRKB = system: TRKB
TRKC = system: T3, TRKC
T3 construct: gene NTRK3

TRPM6 = system: TRPM6
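Note: KINOMEscan kinase panel screen.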

SMILES	%Inh (TAOK1) [%]	%Inh (TAOK2) [%]	%Inh (TAOK3) [%]	%Inh (TBK1) [%]	%Inh (TEC) [%]	%Inh (TESK1) [%]	%Inh (TGFBR1) [%]	%Inh (TGFBR2) [%]	%Inh (TIE1) [%]	%Inh (TIE2) [%]	%Inh (TLK1) [%]	%Inh (TLK2) [%]	%Inh (TNIK) [%]	%Inh (TNK1) [%]	%Inh (TNK2) [%]	%Inh (TNNI3K) [%]	%Inh (TRKA) [%]	%Inh (TRKB) [%]	%Inh (TRKC) [%]	%Inh (TRPM6) [%]
COc1ccc(CSc2nnc(-c3ccc4nccn4c3)o2)cc1C(F)(F)F	22	13	0	10	21	12	14	12	22	0	6	13	0	0	3	0	18	0	38	0
CNc1cc(-c2ccc3c(N)n[nH]c3c2)nc(N)n1 [GSK2224810]	56	0	9	9	15	0	36	47	0	0	25	20	8	0	0	2	11	0	0	0
Cc1ccc(NC(=O)Nc2ccc(Cl)c(C(F)(F)F)c2)cc1-c1ccc(C(=O)Nc2ccncc2)cc1 [GSK1398470]	0	0	0	17	8	23	0	7	6	0	20	8	9	20	10	64	11	0	0	6
CC(=O)c1cccc(NC(=O)NC2CCN(c3ccnc(Nc4ccc(F)cc4)n3)C2)c1 (stereo not drawn) [GSK1379710]	2	0	11	18	4	20	38	0	0	0	12	25	3	0	7	5	56	69	81	32
Cc1ccc(NC(=O)Nc2ccccc2)cc1-c1ccc(C(=O)Nc2ccncc2)cc1 [GSK1398471]	0	0	0	17	0	2	0	0	0	0	19	4	0	18	13	49	23	0	0	27
Cc1c(Cn2c3ccccc3n3c(=O)cc(N4CCOCC4)nc23)cccc1C(F)(F)F [GSK2306394]	0	0	0	13	1	0	0	10	6	0	5	0	0	0	3	0	0	0	0	0
COc1cccc(NC(=O)Nc2ccc(C)c(-c3ccc(C(=O)Nc4ccncc4)cc3)c2)c1 [GSK1398474]	0	0	4	29	5	19	0	0	0	0	11	0	0	10	16	20	4	0	2	31
CNc1nc(-c2ccc3c(N)n[nH]c3c2)cc(N2C[C@@H](C(=O)Nc3ccccc3)CC[C@H]2C)n1 [GSK2298859]	0	0	0	14	4	24	12	0	0	0	0	0	0	0	3	0	77	2	0	0
CS(=O)(=O)Cc1ccc(Nc2nccc(-c3c(-c4cccc(NC(=O)C5CCCCC5)c4)nn4ncccc34)n2)cc1 [GSK350559]	11	0	0	29	29	10	0	0	3	0	16	0	0	29	13	0	39	16	27	0
CC(C)c1cc(-c2ccc3c(N)n[nH]c3c2)nc(N)n1 [GSK2250882]	0	0	0	13	0	35	0	0	0	0	2	0	14	0	14	0	0	0	0	0
Cc1c(Cn2c(C)c(C)n3c(=O)cc(N4CCOCC4)nc23)cccc1C(F)(F)F [GSK2328680]	0	0	0	9	5	22	9	0	54	0	0	0	0	0	13	0	12	0	21	0
Nc1cccc(-c2ccc3c(N)n[nH]c3c2)n1 [GSK2192730]	1	0	0	18	0	13	3	0	0	0	33	21	24	0	0	0	0	0	0	18
COc1ccc(CSc2nnc(-c3ccc4ncsc4c3)o2)cc1C(F)(F)F	31	9	0	13	0	3	5	19	0	19	0	7	0	0	0	0	0	0	13	0
CCn1c(-c2c(N)noc2C)nc2cnccc21 [SB-737856]	0	0	0	0	1	54	4	0	0	0	0	0	0	0	22	6	0	0	0	0
COc1ccc(Nc2nccc(NCCNC(=O)Nc3cc(C)ccc3C)n2)cc1 [GSK1379899]	0	0	1	0	16	7	0	0	0	0	0	0	0	0	0	0	3	0	7	0
CS(=O)(=O)CCNCc1nc(-c2ccc3ncnc(Nc4ccc5c(cnn5Cc5ccccc5)c4)c3c2)cs1.Cl.Cl [GW569716]	0	0	0	0	0	21	27	0	0	0	0	0	0	0	18	0	0	73	40	0
COc1ccc(Nc2nccc(N3CCC(NC(=O)C(C)c4ccc(Cl)cc4)C3)n2)cc1 (stereo not drawn) [GSK1379735]	0	0	0	4	14	3	23	0	35	8	0	0	10	0	15	6	19	0	11	1
CSc1ccc(-c2nc3n(c2-c2ccncc2)CCC3)cc1 [SKF-105561]	0	14	9	0	11	8	15	13	0	0	31	0	7	0	0	49	0	4	46	0
Fc1ccc(-c2nn3cccc(F)c3c2-c2ccncc2)cc1 [GW475620]	0	0	0	22	0	4	17	11	7	1	0	0	32	0	12	0	15	0	2	0
Cc1ccc(NC(=O)Nc2ccc(Cl)cc2)cc1-c1ccc(C(=O)Nc2ccncc2)cc1 [GSK1398472]	0	0	0	8	0	54	3	0	0	0	0	0	0	0	16	25	0	0	9	14
COc1ccc(Nc2nccc(N3CCC(NC(=O)c4cc5ccccc5s4)C3)n2)cc1 (stereo not drawn) [GSK1379738]	0	0	0	22	12	30	17	0	0	0	3	0	0	11	18	0	60	32	0	39
